A number with no mark means an inactive call. For some assays here: Measured potencies and affinities stand elsewhere. The source made the active and inactive calls. Unless noted, how the calls were made is not given here.

The nature of assay [1]: antimalarial activity against Dd2 strain (AID 2302;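 active means growth inhibition above 50% at the single 2 µM test dose, taken to imply half-maximal potency below 2 µM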;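 further: 0% = DMSO untreated growth and 100% = chloroquine plus artemisinin killed control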). The settings on record: P. falciparum Dd2 in RBCs, LDH growth readout, 72 h; at 2 µM; hits give high values.
A short description of assay [2]: HepG2 cytotoxicity, primary screen, cytotoxicity control for P. falciparum antimalarial project, cell-based, ATP luminescence (AID 2303;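 active means inhibition above 50%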;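 further: 0% = DMSO wells and 100% = digitonin-killed cells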). The settings on record: HepG2 viability, 24-48 h, at 10 µM, hits give high values.
In assay [3] the target is L-lactate dehydrogenase (Plasmodium falciparum (isolate CDC / Honduras)) (UniProt Q27743). As to the kind of experiment: PfLDH activity inhibition – cell lysate, 3D7 strain, counter-screen for P. falciparum growth inhibition project (AID 2304).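 Further: 0% = vehicle and 100% = reference inhibitor.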 The settings on record: P. falciparum 3D7 crude extract, LDH APAD/NBT absorbance; at 2 µM; hits give high values.
Chain of L-lactate dehydrogenase (Plasmodium falciparum (isolate CDC / Honduras)) (Q27743 whole entry, looked up): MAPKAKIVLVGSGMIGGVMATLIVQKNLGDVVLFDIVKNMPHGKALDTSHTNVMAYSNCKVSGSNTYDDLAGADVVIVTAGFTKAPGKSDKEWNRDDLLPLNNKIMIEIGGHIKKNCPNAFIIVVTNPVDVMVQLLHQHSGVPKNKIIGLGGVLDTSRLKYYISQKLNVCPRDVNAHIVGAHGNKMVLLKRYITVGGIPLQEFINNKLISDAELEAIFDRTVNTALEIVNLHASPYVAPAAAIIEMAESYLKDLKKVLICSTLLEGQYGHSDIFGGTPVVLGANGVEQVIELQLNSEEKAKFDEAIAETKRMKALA
Assay [4] is described as follows: inhibition of 3D7 malaria parasite growth – strain 3D7 (AID 2306).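 Further: 0% = DMSO wells and 100% = chloroquine plus artemisinin control wells.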 The settings on record: P. falciparum 3D7 erythrocytic growth, LDH absorbance, 72 h; at 2 µM; hits give high values.
Assay [5] concerns the target Calcium-dependent protein kinase 1 (Plasmodium falciparum (isolate 3D7)) (UniProt P62344). As to the kind of experiment: PfCDPK1 kinase inhibitors, biochemical, TCAMS library (AID 1159585; cut-off not given, nearly all actives have IC50 up to about 0.98 µM;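 further: inhibitors leave more ATP so luminescence rises with inhibition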). The settings on record: recombinant PfCDPK1, Kinase-Glo ATP depletion luminescence. For orientation: In Kinase-Glo more light means more ATP remaining.
The target in assay [6] is Plasmodium falciparum protein kinase 6 (PK6, PF3D7_1337100) (UniProt Q8IDW1). Kind of assay: PfPK6 kinase inhibitors, biochemical, TCAMS library (AID 1159586). The settings on record: recombinant PfPK6, Kinase-Glo ATP depletion luminescence.
Chain of Plasmodium falciparum protein kinase 6 (PK6, PF3D7_1337100) (Q8IDW1 1-305): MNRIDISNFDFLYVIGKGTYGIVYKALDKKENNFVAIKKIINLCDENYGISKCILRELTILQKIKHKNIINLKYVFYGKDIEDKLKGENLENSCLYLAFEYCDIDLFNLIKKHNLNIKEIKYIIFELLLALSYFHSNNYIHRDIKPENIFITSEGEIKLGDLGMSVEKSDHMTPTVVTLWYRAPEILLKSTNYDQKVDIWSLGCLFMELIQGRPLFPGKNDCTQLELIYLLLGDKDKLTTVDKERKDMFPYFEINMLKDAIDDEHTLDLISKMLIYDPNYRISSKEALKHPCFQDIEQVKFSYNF
Assay [7] addresses Protein kinase 7 (PK7), Plasmodium falciparum 3D7 (PF3D7_0213400) (UniProt Q7YTF7). As to the kind of experiment: inhibition of Plasmodium PK7 catalytic activity – biochemical, TCAMS antimalarial set, Kinase-Glo luminescence (AID 1159587). The settings on record: recombinant PfPK7, Kinase-Glo ATP depletion luminescence.
For assay [8], the target named is Calcium-dependent protein kinase 4 (Plasmodium falciparum (isolate 3D7)) (UniProt Q8IBS5). As to the kind of experiment: PfCDPK4 kinase inhibitors, biochemical, TCAMS library (AID 1159588; cut-off not given, nearly all actives have IC50 up to about 0.91 µM). The settings on record: recombinant PfCDPK4, Kinase-Glo ATP depletion luminescence.
Chain of Calcium-dependent protein kinase 4 (Plasmodium falciparum (isolate 3D7)) (Q8IBS5 whole entry, looked up): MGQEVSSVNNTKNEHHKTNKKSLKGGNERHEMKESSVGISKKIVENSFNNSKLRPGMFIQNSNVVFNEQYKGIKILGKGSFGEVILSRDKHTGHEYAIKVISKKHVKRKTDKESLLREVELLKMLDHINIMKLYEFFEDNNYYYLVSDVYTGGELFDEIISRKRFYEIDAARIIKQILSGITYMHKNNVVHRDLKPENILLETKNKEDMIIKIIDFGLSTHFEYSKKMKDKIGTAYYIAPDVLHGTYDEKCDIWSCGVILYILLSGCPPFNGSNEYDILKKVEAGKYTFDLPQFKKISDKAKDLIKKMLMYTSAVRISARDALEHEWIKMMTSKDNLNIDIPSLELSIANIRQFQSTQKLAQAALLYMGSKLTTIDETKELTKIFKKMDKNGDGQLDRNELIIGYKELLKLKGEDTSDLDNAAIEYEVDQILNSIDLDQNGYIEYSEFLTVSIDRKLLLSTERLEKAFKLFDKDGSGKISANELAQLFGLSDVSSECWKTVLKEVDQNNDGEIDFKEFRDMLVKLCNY

Chain of Calcium-dependent protein kinase 1 (Plasmodium falciparum (isolate 3D7)) (P62344 whole entry, looked up): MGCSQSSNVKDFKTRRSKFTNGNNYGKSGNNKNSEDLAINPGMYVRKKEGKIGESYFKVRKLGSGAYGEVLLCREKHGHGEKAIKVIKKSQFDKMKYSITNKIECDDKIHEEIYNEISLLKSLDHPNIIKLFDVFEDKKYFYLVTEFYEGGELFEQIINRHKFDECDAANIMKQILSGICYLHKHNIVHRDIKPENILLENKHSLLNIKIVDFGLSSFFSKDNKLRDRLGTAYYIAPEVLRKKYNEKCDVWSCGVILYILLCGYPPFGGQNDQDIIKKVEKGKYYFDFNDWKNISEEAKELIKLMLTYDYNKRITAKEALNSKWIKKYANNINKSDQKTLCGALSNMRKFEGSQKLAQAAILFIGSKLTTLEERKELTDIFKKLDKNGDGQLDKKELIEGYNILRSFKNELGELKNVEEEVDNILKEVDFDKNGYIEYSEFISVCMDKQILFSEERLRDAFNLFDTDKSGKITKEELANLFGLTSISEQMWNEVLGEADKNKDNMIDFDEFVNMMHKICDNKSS
Chain of Protein kinase 7 (PK7), Plasmodium falciparum 3D7 (PF3D7_0213400) (Q7YTF7 1-343): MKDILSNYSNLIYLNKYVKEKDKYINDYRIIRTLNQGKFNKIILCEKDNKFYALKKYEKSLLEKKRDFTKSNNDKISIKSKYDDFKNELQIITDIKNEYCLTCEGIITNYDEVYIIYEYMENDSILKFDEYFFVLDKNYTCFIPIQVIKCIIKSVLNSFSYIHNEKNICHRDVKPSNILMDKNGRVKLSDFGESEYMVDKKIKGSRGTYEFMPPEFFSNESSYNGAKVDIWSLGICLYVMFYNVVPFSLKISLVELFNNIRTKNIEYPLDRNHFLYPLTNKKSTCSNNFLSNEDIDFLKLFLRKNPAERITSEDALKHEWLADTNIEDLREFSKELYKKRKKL

On to `CCN(CCCN1CCCCC1)c1cc(C)nc(Nc2cccc3c2CCCC3)n1`, for which the growth inhibition was 46% in assay [1] and 92% (active) in assay [4]. Also, the inhibition (commonly the change of the read-out against control, counted positive when it falls) was 60% (active) in assay [2] and -3% in assay [3]. For the same compound, the outcome in assay [5], in assay [6], in assay [7] and in assay [8] was inactive.

In the case of `Cc1ccc2c(NN=Cc3ccc(N(C)C)cc3)cc(C)nc2c1`, the growth inhibition is 46% in assay [1] and 99% (active) in assay [4]. Moreover, the inhibition was -9% in assay [2] and 8% in assay [3]. The outcome in assay [5], in assay [6], in assay [7] and in assay [8] was inactive.

Turning to `CN1CCN(c2ccnc3ccc(NC(=O)c4ccc(Cl)c(Cl)c4)cc23)CC1`, the growth inhibition in assay [1] was 64% (active); in assay [4], 100% (active). Further, the inhibition in assay [2] was 4%; in assay [3], 2%. Further, the result in assay [5], in assay [6], in assay [7] and in assay [8] was inactive.

On to `CN1CCCN(Cc2ccc(-c3ccc(NC(=O)c4ccc(Cl)cc4)cc3)cc2)CC1`, for which the results for the growth inhibition in assay [1] and in assay [4] were 67% (active) and 96% (active), respectively. Further, the inhibition in assay [2] is 58% (active); in assay [3], 3%. The outcome in assay [5], in assay [6], in assay [7] and in assay [8] was inactive.

These data come from PubChem BioAssay.
